Screens (PubChem)
Rab9 prom act: Rab9 promoter activation | Potency, µM (top dose mostly 9.22 µM), inactives show at the highest dose activation, negative = inhibition, most hits filed as activators | 320,000 tested, 2.8% active | Huh7 Rab9 promoter-luciferase reporter, luminescence, 24 h; note: % of control where 0% means no effect; nearly all actives have a fitted effect of over 60% in size
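Rab9 promoter-driven luciferase in stably transfected Huh7 cells; 1500 cells/well rested 2 h, exposed to compound in DMSO for 24 h at 37 °C, 5% CO2. Luminescence read 10 min after adding luciferase reagent at ambient temperature.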
FLuc counter: firefly luciferase modulation, counter-screen for miR-21 project. purified FLuc, Km substrates, luminescence inhibition. 360,000 tested, 6.9% active. Potency, µM (doses to about 57.5 µM), inactives show at the highest dose activity change, negative = inhibition, hits mostly inhibitors;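 note: plate controls were vehicle for no effect and reference inhibitor for full effect; nearly all actives have a fitted effect of over 55% in size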
Target sequence (P08659 whole entry, looked up): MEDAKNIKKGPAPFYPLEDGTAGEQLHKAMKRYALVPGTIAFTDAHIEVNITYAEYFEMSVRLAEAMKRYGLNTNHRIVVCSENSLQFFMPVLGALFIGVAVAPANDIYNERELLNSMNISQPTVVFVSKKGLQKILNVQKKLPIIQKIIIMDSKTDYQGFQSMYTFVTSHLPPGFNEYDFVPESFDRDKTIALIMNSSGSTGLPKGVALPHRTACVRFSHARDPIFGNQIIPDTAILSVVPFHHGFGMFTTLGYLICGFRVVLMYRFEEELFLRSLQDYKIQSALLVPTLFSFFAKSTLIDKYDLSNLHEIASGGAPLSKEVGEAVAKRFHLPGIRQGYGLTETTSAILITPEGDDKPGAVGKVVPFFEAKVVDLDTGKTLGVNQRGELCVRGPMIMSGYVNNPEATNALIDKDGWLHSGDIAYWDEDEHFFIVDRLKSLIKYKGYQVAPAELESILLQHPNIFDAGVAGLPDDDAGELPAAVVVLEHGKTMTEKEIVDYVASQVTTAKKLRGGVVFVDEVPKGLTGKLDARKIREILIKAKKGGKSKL
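Biochemical qHTS of compounds, final roughly 60 µM downward over six points, against 10 nM purified firefly luciferase using Km concentrations of substrates (10 uM D-luciferin, 10 uM ATP) in Tris acetate pH 7.5 buffer; luminescence output.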
ELG1 genotoxic: genotoxicity induction in ELG1-luciferase HEK293T cells; 330,000 tested, 1.3% active; Potency, µM (top dose mostly 46 µM), without a hit: top-dose activity change, positive = activation, usual class: activators; AID 504466; HEK293T ELG1-luciferase reporter, luminescence, 16 h; note: % of control where 0% means no effect; nearly all actives have a fitted effect of over 60% in size
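After overnight (16 hr) compound treatment at 37 °C, ELG1-luciferase HEK293T cells were lysed with ONE-Glo; luminescence quantified 30 min later at room temperature.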
SMN2 splice up: enhancers of SMN2 splice variant expression | 210,000 tested, 2.8% active | AID 1458 | HEK293 SMN2-luciferase splicing reporter, luminescence, 30-36 h | Potency, µM (top dose mostly 46.1 µM), without a hit: at the highest dose activity change, positive = activation, most hits filed as activators; note: % of control where 0% means no effect; nearly all actives have a fitted effect of over 55% in size
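qHTS luciferase splicing reporter: luminescence rises when SMN2 exon 7 is included in transfected HEK293 cells. Compound exposure lasted 30-36 h at 37C, with 4.5 mM final sodium butyrate as control, followed by a ONE-Glo read.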
Luc counter: Kinase-Glo luciferase inhibition (counter-screen); 200,000 tested, 0.28% active; Q27757; Kinase-Glo luciferase, ATP luminescence, 8 min; AID 1379; Potency, µM (highest dose often 38.3 µM), without a hit: top-dose activity change, negative = inhibition, hits mostly inhibitors; note: % is set by controls: 0 for no effect and ±100 for the full control effect; nearly all actives have a fitted effect of over 60% in size
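Recombinant Kinase-Glo luciferase, 10 uM ATP (linear range), luciferin; imidazole pH 7.2 / KCl / MgCl2 / Tween / BSA buffer; 8 min RT; luminescence.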
NPC1 promoter act: activates the NPC1 promoter. Huh7 NPC1 promoter luciferase reporter, 24 h. Potency, µM (top dose mostly 9.22 µM), for inactives: at the top dose activation, hits mostly activators. 320,000 tested, 2.4% active; note: % of control where 0% means no effect; nearly all actives have a fitted effect of over 60% in size
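NPC1 promoter–luciferase Huh7 cells; 24 h compound; luminescence.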
Numbers without * were called inactive; [ ] = another dose, or the depositor's remark. An excerpt weighted towards active compounds, which were near 7.3% of everything screened. Calls come from the whole dose curve; as a rule, active = well fitted curve in the direction sought with a large enough effect; inconclusive = small, poorly fitted or top-dose-only effect, or another doubt; inactive = no such curve, though single readings can be large; an effect the other way counts as inactive or inconclusive. Potency is the fitted concentration of half-maximal effect.

For COc1cc(C(=O)Nc2nnc(S(=O)(=O)N(C)c3ccccc3)s2)cc(OC)c1OC the results were FLuc counter -12%.
Screening COc1ccc(CC[N@+]2(C)COc3cc4oc(=O)cc(C)c4cc3C2)cc1OC returned SMN2 splice up -6%[9.22 µM] and Luc counter -4%[7.66 µM].
Screening CC(=O)Nc1ccc(C(=O)OCc2ccc(Br)cc2)cc1 returned Rab9 prom act -1%, FLuc counter -16%, ELG1 genotoxic 5%, SMN2 splice up -8%, Luc counter 4% and NPC1 promoter act 2%.
For CCCc1cc(C(=O)Nc2cccnc2)no1 the results were Rab9 prom act 8%, FLuc counter 15µM*, ELG1 genotoxic inconclusive, SMN2 splice up 19%, Luc counter inconclusive and NPC1 promoter act 1%.
`CCOc1ccc(-c2nc3c(C#N)c[nH]n3c2NC2CCCC2)cc1` gave FLuc counter 0%.
`Nc1nc(Cl)cc(NCCO)n1` gave SMN2 splice up -4%[9.22 µM] and Luc counter -2%[7.66 µM].
Cc1ccc(C=C2C(=O)c3ccccc3C2=O)s1 was read as Rab9 prom act 9%, FLuc counter 0.85µM*, ELG1 genotoxic inconclusive, SMN2 splice up 16%, Luc counter 7.1µM* and NPC1 promoter act 1%.
Screening Cc1ccc(C)c(Nc2nnc(-n3nc(C)cc3C)c3ccccc23)c1 returned FLuc counter -3% and SMN2 splice up 4%.
CCCc1cc(C(=O)Nc2ccc(C#N)cc2)no1 was read as Rab9 prom act 4%, FLuc counter -19%, ELG1 genotoxic 8% and NPC1 promoter act 2%.
Screening O=S(=O)(Nc1ccc(N2CCOCC2)cc1)c1ccc(F)cc1F returned Rab9 prom act 2%, FLuc counter -1%, ELG1 genotoxic -3%, SMN2 splice up 0%, Luc counter 0% and NPC1 promoter act -4%.
For COC(=O)c1ccc(N/C(C)=C/C(=O)c2ccc(C)o2)cc1 the results were Rab9 prom act 1%, FLuc counter 12µM*, ELG1 genotoxic 18%, SMN2 splice up 20%, Luc counter 0% and NPC1 promoter act 0%.
Cc1ccc(-n2ncc(Cl)c2C(=O)NCc2ccccc2)cc1 was read as Rab9 prom act inconclusive, FLuc counter 11µM*, ELG1 genotoxic inconclusive and NPC1 promoter act inconclusive.
For O=C(Nc1ccon1)c1csc2ccccc12 the results were Rab9 prom act -2%, FLuc counter -10%, ELG1 genotoxic 0%, SMN2 splice up inconclusive, Luc counter 1% and NPC1 promoter act 4%.
CC(C)CCNC(=O)c1ccc2c(c1)N(Cc1ccccc1F)C(=O)c1ccccc1S2(=O)=O was read as FLuc counter 4% and SMN2 splice up 3%.
`CCOC(=O)c1sc(NC(=O)c2ccncc2)c(C#N)c1C` gave Rab9 prom act -9%, FLuc counter 11µM*, ELG1 genotoxic -4%, SMN2 splice up -75%, Luc counter -6% and NPC1 promoter act -1%.
`COc1ccc2[nH]cc(C=O)c2c1` gave Rab9 prom act -4%, FLuc counter -2%, ELG1 genotoxic -2%, SMN2 splice up -14%, Luc counter 0% and NPC1 promoter act 8%.
`COc1ccc(-n2nnc3c(SCC(=O)Nc4ccc5c(c4)OCCO5)ncnc32)cc1` gave Rab9 prom act 1%, FLuc counter 7.6µM*, ELG1 genotoxic 9%, SMN2 splice up 21%, Luc counter -9% and NPC1 promoter act 4%.
Screening Cc1cc(C)n2ncc(/C(N)=N/OC(=O)c3ccccc3F)c2n1 returned Rab9 prom act inconclusive, FLuc counter 12µM*, ELG1 genotoxic inconclusive and NPC1 promoter act inconclusive.
Screening CCOc1ccccc1CNC(=O)C1CCN(S(=O)(=O)c2ccc3c(ccn3C)c2)CC1 returned FLuc counter -9%.
`Cc1ccc(/C=C/C(=O)OCC(=O)Nc2cccc(S(=O)(=O)N(C)C)c2)o1` gave Rab9 prom act -2%, FLuc counter 21µM*, ELG1 genotoxic -1%, SMN2 splice up 6%, Luc counter 0% and NPC1 promoter act 2%.
Screening COc1ccc(NC(=O)CSc2cn(CCNC(=O)c3ccc(OC)cc3)c3ccccc23)cc1 returned FLuc counter inconclusive and SMN2 splice up -28%.
COc1cc2c(cc1NC(=O)c1ccco1)CCCC2 was read as Rab9 prom act inconclusive, FLuc counter 21µM*, ELG1 genotoxic 13%, SMN2 splice up 21%, Luc counter -2% and NPC1 promoter act 15%.
For Cc1c(Cl)cccc1-n1nc(C)c2c(C)cc(=O)n(CC(=O)N3CCCc4ccccc43)c21 the results were FLuc counter -9%.
Screening COc1ccc(CNc2ncnc3c2cnn3-c2ccc(Cl)cc2)cc1 returned FLuc counter -5%.
O=C(COC(=O)CNC(=O)C1CCCCC1)Nc1ccc2c(c1)OCCO2 was read as Rab9 prom act 2%, FLuc counter 19µM*, ELG1 genotoxic 6%, SMN2 splice up -3%, Luc counter -1% and NPC1 promoter act 0%.
For O=C(CC(=O)c1ccccc1)Nc1ccccn1 the results were Rab9 prom act 1.8µM*, FLuc counter 11µM*, ELG1 genotoxic 15µM* and NPC1 promoter act 2.5µM*.
`O=C1CCCC(O)=C1N=Nc1cccc(C(=O)O)c1` gave Rab9 prom act 2.2µM*, FLuc counter 8.5µM*, ELG1 genotoxic inconclusive, SMN2 splice up inconclusive, Luc counter -10% and NPC1 promoter act 3.5µM*.
Screening Cc1ccc2c(=O)cc(C(=O)Nc3ccc(S(=O)(=O)N(C)Cc4ccccc4)cc3)oc2c1C returned FLuc counter 2% and SMN2 splice up 9%.
`CCOC(=O)c1ccc(COc2ccc(C(C)C)cc2)o1` gave Rab9 prom act 0.5µM*, FLuc counter 15µM*, ELG1 genotoxic inconclusive and NPC1 promoter act 0.63µM*.
